# PubChem BioAssay
# A number with no mark means an inactive call. A call without a number means that no potency is given here. For some of these results: Potency and affinity values are given separately. The source made the active and inactive calls. Unless noted, how the calls were made is not given here.
# How the values were obtained:
# [1] = antimalarial activity against Dd2 strain (AID 2302;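 active means growth inhibition above 50% at the single 2 µM test dose, taken to imply half-maximal potency below 2 µM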); details: P. falciparum Dd2 in RBCs, LDH growth readout, 72 h; at 2 µM; hits give high values
# [2] = human hepatoma cell viability loss – ATP luminescence, cytotoxicity control for P. falciparum antimalarial project, primary screen (AID 2303;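 active means inhibition above 50%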); details: HepG2 viability, 24-48 h, at 10 µM, hits give high values
# [3] = molecular target: L-lactate dehydrogenase (Plasmodium falciparum (isolate CDC / Honduras)) (UniProt Q27743); assay: PfLDH activity inhibition – cell lysate, 3D7 strain, counter-screen for P. falciparum growth inhibition project (AID 2304); details: P. falciparum 3D7 crude extract, LDH APAD/NBT absorbance; at 2 µM; hits give high values
# Chain of L-lactate dehydrogenase (Plasmodium falciparum (isolate CDC / Honduras)) (Q27743 whole entry, looked up): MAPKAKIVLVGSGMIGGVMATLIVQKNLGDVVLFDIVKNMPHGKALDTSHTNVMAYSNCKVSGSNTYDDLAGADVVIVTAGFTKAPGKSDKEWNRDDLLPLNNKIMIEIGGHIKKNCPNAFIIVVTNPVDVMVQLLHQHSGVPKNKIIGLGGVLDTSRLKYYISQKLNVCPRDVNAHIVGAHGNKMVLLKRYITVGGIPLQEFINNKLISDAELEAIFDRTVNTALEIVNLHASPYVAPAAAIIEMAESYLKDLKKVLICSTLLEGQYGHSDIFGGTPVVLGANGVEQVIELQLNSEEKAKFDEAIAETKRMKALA
# [4] = inhibition of 3D7 malaria parasite growth – strain 3D7 (AID 2306); details: P. falciparum 3D7 erythrocytic growth, LDH absorbance, 72 h; at 2 µM; hits give high values
# [5] = molecular target: Calcium-dependent protein kinase 1 (Plasmodium falciparum (isolate 3D7)) (UniProt P62344); assay: PfCDPK1 kinase inhibitors, biochemical, TCAMS library (AID 1159585; cut-off not given, nearly all actives have IC50 up to about 0.98 µM;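 further: inhibitors leave more ATP so luminescence rises with inhibition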); details: recombinant PfCDPK1, Kinase-Glo ATP depletion luminescence
# Chain of Calcium-dependent protein kinase 1 (Plasmodium falciparum (isolate 3D7)) (P62344 whole entry, looked up): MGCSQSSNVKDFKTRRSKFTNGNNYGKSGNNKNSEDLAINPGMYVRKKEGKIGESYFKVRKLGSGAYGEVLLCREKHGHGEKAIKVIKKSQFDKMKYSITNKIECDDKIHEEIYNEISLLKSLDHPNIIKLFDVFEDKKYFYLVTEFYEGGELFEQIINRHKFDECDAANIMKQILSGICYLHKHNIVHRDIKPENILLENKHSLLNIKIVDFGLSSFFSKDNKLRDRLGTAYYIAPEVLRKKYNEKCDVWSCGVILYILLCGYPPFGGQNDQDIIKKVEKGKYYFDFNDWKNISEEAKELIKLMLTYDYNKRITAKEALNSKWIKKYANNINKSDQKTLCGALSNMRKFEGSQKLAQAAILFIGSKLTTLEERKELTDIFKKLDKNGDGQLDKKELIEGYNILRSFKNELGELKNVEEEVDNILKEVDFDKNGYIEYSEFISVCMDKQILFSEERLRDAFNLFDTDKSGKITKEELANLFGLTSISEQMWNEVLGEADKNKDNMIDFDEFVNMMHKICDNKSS
# [6] = molecular target: Plasmodium falciparum protein kinase 6 (PK6, PF3D7_1337100) (UniProt Q8IDW1); assay: PfPK6 kinase inhibitors, biochemical, TCAMS library (AID 1159586); details: recombinant PfPK6, Kinase-Glo ATP depletion luminescence
# Chain of Plasmodium falciparum protein kinase 6 (PK6, PF3D7_1337100) (Q8IDW1 1-305): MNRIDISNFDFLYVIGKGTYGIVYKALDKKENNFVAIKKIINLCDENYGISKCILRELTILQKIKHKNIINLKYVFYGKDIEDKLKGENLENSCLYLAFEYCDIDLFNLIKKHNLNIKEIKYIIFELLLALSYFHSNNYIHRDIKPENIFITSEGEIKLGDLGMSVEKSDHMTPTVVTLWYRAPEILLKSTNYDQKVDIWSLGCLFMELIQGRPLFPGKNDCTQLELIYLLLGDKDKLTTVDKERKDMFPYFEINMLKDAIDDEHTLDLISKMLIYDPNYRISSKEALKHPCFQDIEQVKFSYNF
# [7] = molecular target: Protein kinase 7 (PK7), Plasmodium falciparum 3D7 (PF3D7_0213400) (UniProt Q7YTF7); assay: inhibition of Plasmodium PK7 catalytic activity – biochemical, TCAMS antimalarial set, Kinase-Glo luminescence (AID 1159587); details: recombinant PfPK7, Kinase-Glo ATP depletion luminescence
# Chain of Protein kinase 7 (PK7), Plasmodium falciparum 3D7 (PF3D7_0213400) (Q7YTF7 1-343): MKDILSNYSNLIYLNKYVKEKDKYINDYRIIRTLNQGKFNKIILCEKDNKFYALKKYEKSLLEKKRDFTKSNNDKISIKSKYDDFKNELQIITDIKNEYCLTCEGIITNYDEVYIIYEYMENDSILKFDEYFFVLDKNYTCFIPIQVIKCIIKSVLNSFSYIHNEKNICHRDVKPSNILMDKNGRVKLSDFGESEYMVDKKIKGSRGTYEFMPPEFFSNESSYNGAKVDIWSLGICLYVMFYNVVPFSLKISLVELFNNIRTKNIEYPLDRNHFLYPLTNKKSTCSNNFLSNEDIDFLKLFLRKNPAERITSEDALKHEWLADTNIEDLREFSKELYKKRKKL
# [8] = molecular target: Calcium-dependent protein kinase 4 (Plasmodium falciparum (isolate 3D7)) (UniProt Q8IBS5); assay: PfCDPK4 kinase inhibitors, biochemical, TCAMS library (AID 1159588; cut-off not given, nearly all actives have IC50 up to about 0.91 µM); details: recombinant PfCDPK4, Kinase-Glo ATP depletion luminescence
# Chain of Calcium-dependent protein kinase 4 (Plasmodium falciparum (isolate 3D7)) (Q8IBS5 whole entry, looked up): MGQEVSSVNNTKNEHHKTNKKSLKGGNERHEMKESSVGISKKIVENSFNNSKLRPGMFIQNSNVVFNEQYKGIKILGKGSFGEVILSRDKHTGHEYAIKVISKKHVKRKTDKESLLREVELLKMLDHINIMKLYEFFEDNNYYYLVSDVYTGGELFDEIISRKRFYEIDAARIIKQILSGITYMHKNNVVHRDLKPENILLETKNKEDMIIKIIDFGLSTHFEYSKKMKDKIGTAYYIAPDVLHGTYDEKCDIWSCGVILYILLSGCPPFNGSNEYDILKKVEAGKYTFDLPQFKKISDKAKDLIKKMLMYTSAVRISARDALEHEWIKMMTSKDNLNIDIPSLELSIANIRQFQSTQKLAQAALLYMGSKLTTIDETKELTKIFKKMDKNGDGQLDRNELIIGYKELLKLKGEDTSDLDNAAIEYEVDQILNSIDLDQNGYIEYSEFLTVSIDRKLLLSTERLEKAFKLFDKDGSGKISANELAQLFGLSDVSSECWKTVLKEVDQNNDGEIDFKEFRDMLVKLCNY
Structure (SMILES),growth inhibition [1],inhibition [2],inhibition [3] [%],growth inhibition [4],outcome [5],outcome [6],outcome [7],outcome [8]
FC(F)(F)c1cc(Nc2ncnc3ccc(Br)cc23)ccc1OCc1ccccc1,9%,12%,6,87% (active),inactive,inactive,inactive,inactive
Cc1ccccc1C1CCN(c2ccc(C(=O)Nc3ccc(F)cc3)cn2)CC1,96% (active),45%,-1,96% (active),inactive,inactive,inactive,inactive
CCOc1cc(C2C(C(=O)OC(C)C)=C(C)NC3=C2C(=O)CC(c2ccc(Cl)cc2)C3)ccc1OC(C)=O (centres undefined),20%,16%,-3,90% (active),inactive,inactive,inactive,inactive
COc1ccc(CCNc2nc(N)c3cc(OC)c(OC)cc3n2)cc1,1%,16%,-1,100% (active),inactive,inactive,inactive,inactive
N=C(N)CCN(Cc1ccccc1)c1ccc(Cl)cc1,98% (active),1%,4,98% (active),inactive,inactive,inactive,inactive
O=C(NCc1cccc(F)c1)Nc1cccc(-c2cccc(-c3nc4ccccc4[nH]3)c2)c1,27%,28%,-1,96% (active),inactive,inactive,inactive,inactive
COc1cc(OC)nc(C(Sc2ccc(NC(=O)c3cccs3)cc2)c2ccccc2)n1 (centres undefined),96% (active),7%,-1,97% (active),inactive,inactive,inactive,inactive
COc1ccc2c(c1)Nc1ccc(Cl)cc1C2N (centres undefined),99% (active),16%,3,101% (active),inactive,inactive,inactive,inactive
Cc1ccc(-c2nc3ccc(C(=O)NC4CCC(N5CCCc6ccc(C#N)cc6C5)CC4)cc3[nH]2)cc1 (centres undefined),49%,23%,-2,101% (active),inactive,inactive,inactive,inactive
COc1ccc(C2CC(=O)C3=C(C2)NC(C)=C(C(=O)OC2CCCC2)C3c2cccc(O)c2)cc1OC (centres undefined),98% (active),8%,-1,101% (active),inactive,inactive,inactive,inactive
COc1cccc(-c2cccc(NC(=O)C3CCN(Cc4ccc(O)cc4)CC3)c2)c1,97% (active),9%,0,97% (active),inactive,inactive,inactive,inactive
CC1(C)N=C(N)N=C(N)N1OCCCOc1ccc(N)cc1,95% (active),66% (active),1,96% (active),inactive,inactive,inactive,inactive
CC(C)NCc1cccc(-c2ccc(NS(=O)(=O)c3cccc4cccnc34)cc2)c1,10%,21%,5,90% (active),inactive,inactive,inactive,inactive
NC(=O)C1CCN(Cc2ccc(-c3ccc(-c4nc5ccc(C(F)(F)F)cc5[nH]4)s3)cc2)CC1,91% (active),22%,-5,99% (active),inactive,inactive,inactive,inactive
CN(Cc1ccccc1)C1CCCN(c2cc(NC(=O)c3ccc(F)cc3)ccn2)C1 (centres undefined),95% (active),7%,0,93% (active),inactive,inactive,inactive,inactive
Nc1c2c(nc3ccc(C(=O)Nc4cc(I)c(O)c(I)c4)cc13)CCCC2,64% (active),14%,0,96% (active),inactive,inactive,inactive,inactive
COc1cc2nc(NCCc3ccccc3)nc(NCc3nccs3)c2cc1OC,93% (active),1%,0,99% (active),inactive,inactive,inactive,inactive
C[C@@H]1CN(c2cnn(Cc3cccc(NC(=O)Nc4ccc(F)cc4[N+](=O)[O-])c3)c(=O)c2Cl)C[C@H](C)N1,13%,7%,6,91% (active),inactive,inactive,inactive,inactive
COCCSc1nc2scc(C)c2c(=O)n1Cc1cccc(OC)c1,33%,0%,-8,92% (active),inactive,inactive,inactive,inactive

Structure (SMILES),growth inhibition [1],inhibition [2],inhibition [3] [%],growth inhibition [4],outcome [5],outcome [6],outcome [7],outcome [8]
O=S1c2ccccc2Sc2ccccc21,-1%,48%,6,99% (active),inactive,inactive,inactive,inactive
O=[N+]([O-])c1ccc(Nc2nc(NN=Cc3cccc(O)c3)nc(N3CCCC3)n2)cc1,9%,-6%,-5,88% (active),inactive,inactive,inactive,inactive
O=C(NC1CCCCN(Cc2ccc3c(c2)OCCO3)C1)c1cc(-c2ccccc2F)cs1 (centres undefined),19%,8%,1,92% (active),inactive,inactive,inactive,inactive
Cc1cccn2c(=O)c3cc(C(=O)NC(C)c4ccccc4)c(=N)n(CCc4ccccc4)c3nc12 (centres undefined),82% (active),5%,-3,101% (active),inactive,inactive,inactive,inactive
CCN(CC)CCN1C(=O)c2oc3ccc(F)cc3c(=O)c2C1c1cccc(Cl)c1 (centres undefined),93% (active),-4%,-2,99% (active),inactive,inactive,inactive,inactive
Cc1ccc(Nc2nc(NN=Cc3ccccc3[N+](=O)[O-])nc(Nc3ccc([N+](=O)[O-])cc3)n2)cc1C,81% (active),4%,5,101% (active),inactive,inactive,inactive,inactive
Cc1ccc(NC(=O)c2ccc(CN3CCCN(CCC(C)C)CC3)cc2)cc1C,17%,25%,3,92% (active),inactive,inactive,inactive,inactive
O=c1c2ccccc2[nH]c2cc(Cl)ccc12,86% (active),24%,1,95% (active),inactive,inactive,inactive,inactive
CS(=O)(=O)N(c1ccc(F)cc1)c1cc(C(=O)N[C@@H](Cc2ccccc2)[C@H](O)CNCc2cccc(C(F)(F)F)c2)cc(N2CCCC2=O)c1,65% (active),-4%,-1,91% (active),inactive,inactive,inactive,inactive
O=C(Nc1cn(-c2ccc(OCc3cccc(F)c3)c(Cl)c2)c2ncncc12)c1ccncc1,81% (active),13%,0,100% (active),inactive,inactive,inactive,inactive
COc1cc2c(cc1C=CC(=O)N1CCN(Cc3nc4sc(C)c(C)c4c(=O)[nH]3)CC1)OC(C)C2 (centres undefined),87% (active),-1%,-9,82% (active),inactive,inactive,inactive,inactive
COc1c(C2=CCN(CCCCNC(=O)c3ccc(-c4ccc(C#N)cc4)cc3)CC2)ccc2c1CCCC2,82% (active),44%,7,94% (active),inactive,inactive,inactive,inactive
CC(C)Sc1ccc(Cl)cc1CON1C(N)=NC(N)=NC1(C)C,90% (active),66% (active),6,93% (active),inactive,inactive,inactive,inactive
COc1ccc(Nc2nc(N3CCCC3)c3ccccc3n2)cc1,98% (active),40%,2,102% (active),inactive,inactive,inactive,inactive
Nc1nccc2ccc(-c3ccsc3)cc12,89% (active),38%,4,100% (active),inactive,inactive,inactive,inactive
COc1ccc(CCOc2c(C)nc(N)nc2N)cc1OC,22%,66% (active),4,96% (active),inactive,inactive,inactive,inactive
Cc1cnc(Nc2cccnc2)nc1Nc1ccccc1C(=O)NC(C)C,26%,9%,0,85% (active),inactive,inactive,inactive,inactive
Oc1ccccc1CN1CCC2(CCCN(Cc3ccccc3F)C2)C1 (centres undefined),83% (active),13%,-2,98% (active),inactive,inactive,inactive,inactive
CC(C)OC(=O)c1ccccc1S(N)(=O)=O,-2%,-6%,1,97% (active),inactive,inactive,inactive,inactive
